In all, about 310,000 compounds went through this assay and about 14,000 (4.5%) showed an effect of 50% or more. Effects have a minus sign here. The full list was thinned out, with strong results kept by preference.
Target: human ether-à-go-go-related gene (hERG) potassium channel (human, UniProt Q12809)
Test: primary screen, population patch clamp on CHO cells stably expressing hERG; higher = less effect of the substance
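Further: peak tail current of the secondary pulse compared with the same well before compound.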

Chain of human ether-à-go-go-related gene (hERG) potassium channel (Q12809 whole entry, looked up): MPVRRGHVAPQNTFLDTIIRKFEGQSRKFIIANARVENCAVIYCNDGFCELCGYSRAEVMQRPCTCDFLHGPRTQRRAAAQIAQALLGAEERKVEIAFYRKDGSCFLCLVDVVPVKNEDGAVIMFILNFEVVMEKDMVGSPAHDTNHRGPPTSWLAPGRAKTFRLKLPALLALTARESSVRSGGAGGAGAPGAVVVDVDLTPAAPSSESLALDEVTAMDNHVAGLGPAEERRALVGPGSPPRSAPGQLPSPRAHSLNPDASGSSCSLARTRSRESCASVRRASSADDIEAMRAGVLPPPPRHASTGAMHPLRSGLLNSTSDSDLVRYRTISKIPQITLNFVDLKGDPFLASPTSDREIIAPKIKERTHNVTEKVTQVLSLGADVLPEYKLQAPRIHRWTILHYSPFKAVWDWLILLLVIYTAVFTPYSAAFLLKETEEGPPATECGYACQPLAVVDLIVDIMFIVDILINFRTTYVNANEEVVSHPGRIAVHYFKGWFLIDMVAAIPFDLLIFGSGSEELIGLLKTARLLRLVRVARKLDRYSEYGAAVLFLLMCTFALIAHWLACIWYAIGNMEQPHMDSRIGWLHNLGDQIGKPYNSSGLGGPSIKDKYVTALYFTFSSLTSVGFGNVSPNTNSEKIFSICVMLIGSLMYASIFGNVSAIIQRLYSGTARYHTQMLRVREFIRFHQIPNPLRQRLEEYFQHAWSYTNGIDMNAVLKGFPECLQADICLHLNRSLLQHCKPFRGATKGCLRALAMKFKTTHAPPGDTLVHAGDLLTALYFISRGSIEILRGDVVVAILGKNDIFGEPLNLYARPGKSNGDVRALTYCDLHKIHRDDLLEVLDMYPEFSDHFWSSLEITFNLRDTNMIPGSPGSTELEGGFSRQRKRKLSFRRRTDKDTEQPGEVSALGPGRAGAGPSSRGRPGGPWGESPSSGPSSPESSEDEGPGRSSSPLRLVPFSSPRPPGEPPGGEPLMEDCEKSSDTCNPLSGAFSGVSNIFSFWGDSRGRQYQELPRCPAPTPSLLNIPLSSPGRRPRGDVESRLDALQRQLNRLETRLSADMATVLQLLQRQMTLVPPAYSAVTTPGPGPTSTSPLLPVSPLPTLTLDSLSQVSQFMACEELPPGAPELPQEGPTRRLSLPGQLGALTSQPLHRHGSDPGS

SMILES	hERG current change (%, negative = inhibition) at 10uM
O=C(Nc1cccc(F)c1)c1cccc2c1C(=O)N(C1CCCCC1)C2	12.2%
COc1cc(C(=O)OCCN2CCOCC2)cc(OC)c1OC	-5.95%
C=CCn1c(SCC(=O)Nc2ccc(C(=O)OC(C)C)cc2)nnc1-c1cccs1	5.07%
CCCCn1c(SC(C)C(=O)c2ccc(OC)cc2)nc2cc(S(N)(=O)=O)ccc21 (stereo not shown)	-18.1%
O=C(Nc1cc(Sc2ccccn2)cc([N+](=O)[O-])c1)c1ccc(Cl)cc1	11.6%
CN1CCN(c2nc3c(c(=O)[nH]c(=O)n3C)n2Cc2ccccc2)CC1	-25.4%
CCN(CC)S(=O)(=O)c1ccc2c(c1)nc(SCC(=O)N1CCCCCC1)n2-c1ccc(OC)cc1	-21%
Cc1c(NC(=O)c2ccc(F)cc2)c(=O)n(-c2ccccc2)n1C	11.2%
C=CCOC(Cn1ccnc1)c1ccc(Cl)cc1Cl (stereo not shown)	-29.6%
NC(=O)c1ccc(NC(=O)CNC(=O)c2sc3ccccc3c2Cl)cc1	0.282%
CCC(=O)Nc1cc(Cl)ccc1N1CCN(C(=O)CC)CC1	-24.9%
COc1cc(C(=S)N2CCOCC2)ccc1OC(=O)c1cc(OC)c(OC)c(OC)c1	21.8%
CCCn1c(N2CCN(C)CC2)nc2c1c(=O)[nH]c(=O)n2C	-13.5%
NC(=O)NC(=O)CSc1ccccc1	17.1%
COc1ccc(-n2c(C)cc(C)c(C(C)=O)c2=S)cc1	-2.39%
CNCC(=O)Nc1ccc(OC(F)(F)F)cc1.Cl	-3.92%
COc1ccc(/C=C/C(=O)NC(=S)N2C[C@H]3C[C@H](C2)c2cccc(=O)n2C3)cc1	-18.2%
COc1nnc(-c2ccc(C)c(S(=O)(=O)NC(C)C)c2)c2ccccc12	-52.8%
COC(=O)C(NC(=O)c1ccc(F)cc1)(Nc1ncc(S(=O)(=O)c2ccc([N+](=O)[O-])cc2)s1)C(F)(F)F (stereo not shown)	-52.9%
CNC(=S)N1CCN(c2ccccc2OC)CC1	7.94%
Cc1noc(C)c1S(=O)(=O)Nc1ccc(C(C)C)cc1	-17.6%
CCn1c2ccc(F)cc2c2nnc(SCCN3CCCCC3)nc21	-61%

SMILES	hERG current change (%, negative = inhibition) at 10uM
O=C1N=C(N2C=CC(=C3C=CNC=C3)C=C2)/C(=C/N=NC(=O)c2ccccc2)S1	30.3%
COC(=O)c1ccc2c(c1)C(C)(C)C(/C=C/c1ccccc1O)=[N+]2C.[I-]	-69.5%
CCOc1ncccc1C(=O)N(CC)CC(=O)NCc1ccc(F)cc1	7.12%
Cc1ccc(C(=O)n2c3ccccc3c3ccccc32)cc1	15.9%
CN(CC(=O)OCC(=O)c1c(N)n(C)c(=O)n(C)c1=O)S(=O)(=O)c1ccc(Cl)cc1	-69.3%
CC(C)CN(CCCNC(=O)CN1C(=O)COc2ccc(S(=O)(=O)N3CCC(C)CC3)cc21)CC(C)C	-2.94%
O=C(OCCN1CCCCC1)c1ccc(O)cc1	-35.4%
Cc1ccc(S(=O)(=O)c2nc(NCCN(C)C)sc2Cl)cc1	-69.5%
CCCc1cc(=O)oc2cc(C)cc(OCC(=O)NCCCn3ccnc3)c12	-76.4%
CCOc1ccccc1N1CCN(C(=O)c2c(-c3ccccc3Cl)noc2C)CC1	2.42%
O=C(NCCCn1ccnc1)c1cc(-c2ccccc2)on1	-16.3%
CCN(CC)C(=O)c1cn(-c2ccccc2)nc1-c1ccc2c(c1)OCCO2	-3.56%
C[n+]1c(/C=C/c2ccc(O)cc2)ccc2ccccc21.[I-]	-40.3%
CC(Sc1nc2cc(Cl)ccc2s1)C(=O)Nc1ccc2c(c1)OCO2 (stereo not shown)	6.08%
COc1ccccc1Nc1nc(-c2sc(NC(=O)CC(C)C)nc2C)cs1	5.43%
O=C(NCC1CC1)C1CCCN(S(=O)(=O)c2ccc(-n3cnnn3)cc2)C1 (stereo not shown)	-63.7%
O=C(CNCc1ccc(Cl)cc1)NCc1ccco1.O=C(O)C(=O)O	-17.3%
Cc1ccc(Cc2c(C)nc3nc(SCC(=O)NCCCN4CCCC4)nn3c2C)cc1	-28.4%
O=C1C(Cc2ccc3[nH]ccc3c2)NC(=S)N1c1ccccc1 (stereo not shown)	7.61%
COc1ccc(C(=O)CN2C3=NCCCN3c3ccccc32)cc1OC	-36.5%
Cc1cc(N/N=C/c2ccco2)c2ccccc2n1	16.6%
COCCn1c(SCC(=O)Nc2c(C)n(C)n(-c3ccccc3)c2=O)nc2ccccc2c1=O	-19.6%

SMILES	hERG current change (%, negative = inhibition) at 10uM
CCCc1nnc(SCC(=O)N(CC)CC)n1CC1CCCO1 (stereo not shown)	21.9%
CCN(CC)CCN(C(=O)c1ccc(S(=O)(=O)N2CCCC2)cc1)c1nc2cc(C)cc(C)c2s1.Cl	-44.1%
CC(=O)c1c(C)[nH]c(C(=O)COC(=O)CN(C)S(=O)(=O)c2ccc(Cl)cc2)c1C	-57.8%
Cc1ccc(S(=O)(=O)N2CCC(CN3C(=O)c4cccc5cccc(c45)C3=O)CC2)cc1	11.3%
O=C1CCC(C(=O)Nc2ccc(Cl)cc2)N1 (stereo not shown)	28%
COc1cccc(CC2(CO)CCCN(Cc3c(C)cc(C)cc3-n3cccn3)C2)c1 (stereo not shown)	-84.4%
CCCOc1ccc(/C=N\NC(=O)CCc2n[nH]c(=O)[nH]c2=O)cc1OC	2.51%
O=C(CN1CCN(C(=O)c2ccc(-c3nc4ccccc4s3)o2)CC1)Nc1ccc(F)cc1	-72.3%
CS(=O)(=O)c1nc(S(=O)(=O)c2ccc(Cl)cc2)c(N2CCOCC2)s1	12.1%
O=C(c1ccco1)c1cn(Cc2ccc(Cl)cc2)c2ccccc12	15.9%
CCOc1ccccc1NC(=O)CSc1nnc(-c2ccco2)n1Cc1ccco1	-63.4%
O=[N+]([O-])c1ccc(CSc2nnc3ccccn23)cc1	-57.2%
CCOc1ccc2[nH]c(=O)c(CN(Cc3ccccc3)C(=O)N3CCCC3)cc2c1	9.28%
CCC1Oc2ccc(C)cc2N(CC(=O)N2CCN(c3ccc(F)cc3)CC2)C1=O (stereo not shown)	-54.1%
O=C(NCCCNC(=O)C(F)(F)C(F)F)C(F)(F)C(F)F	6.91%
Cc1ccccc1C(=O)Nc1cccc(NC(=O)c2cccnc2)c1	-9.39%
CCN1C(=O)C(CC(=O)Nc2ccc(F)cc2)N(Cc2cccs2)C1=S (stereo not shown)	-48.9%
CC(NC(=O)C1CCN(S(=O)(=O)c2ccc(Br)s2)CC1)c1ccccc1 (stereo not shown)	-0.752%
Oc1c(C(c2cccs2)N2CCN(c3cccc(Cl)c3)CC2)sc2ncnn12 (stereo not shown)	-26.5%
CCOC(=O)/C=C/C(=O)Nc1ccc(S(=O)(=O)N(C)c2ccccc2)cc1	-2.23%
CCOc1ccc(-c2cc(C(=O)NN3CCN(C)CC3)c3cc(Cl)ccc3n2)cc1	22.5%
O=C(Nc1nc(-c2cccs2)cs1)C1=COCCO1	-15.9%

SMILES	hERG current change (%, negative = inhibition) at 10uM
CCNc1nc2nc3ccc(C)cn3c(=O)c2cc1C(=O)NCC1CCCO1 (stereo not shown)	-70.6%
CCCCn1c(SCc2ccccn2)nc2c1c(=O)n(C)c(=O)n2C	-8.02%
Cc1cc(OCC(=O)Nc2c(C)n(C)n(-c3ccccc3)c2=O)ccc1[N+](=O)[O-]	-23.5%
Cc1ccc(N2CC(C(=O)NCc3nnnn3-c3ccc(C)c(C)c3)CC2=O)cc1 (stereo not shown)	-19.8%
COC1CCCN(C(=O)c2ccc(OC3CCN(CCc4ccccc4)CC3)cc2)C1 (stereo not shown)	-11.6%
c1ccc(Cc2noc(CN3CCN(Cc4ccc5c(c4)OCO5)CC3)n2)cc1	-28.1%
Cc1ccc2[nH]c(=O)c(CN(Cc3ccc4c(c3)OCO4)Cc3nnnn3C3CCCC3)cc2c1	4.66%
CS(=O)(=O)N1CCc2cc(S(=O)(=O)N3CCCCC3)ccc21	-14.8%
Cc1ccc(Cl)cc1NC(=O)COC(=O)C1CCCCC1	7.48%
CC(=O)Nc1nc(-c2ccccc2)nc(C)c1C(C)=O	-5.89%
Cc1noc(C)c1COc1ccc(C(=O)N2CCN(c3ccccn3)CC2)cc1	-31.8%
CCOP(=O)(OCC)C(NS(=O)(=O)c1ccccc1)C(Cl)(Cl)Cl (stereo not shown)	11.9%
O=C(O)CCC(=O)NNC(=O)c1cccc(Br)c1	-0.791%
COC(=O)C1Sc2[nH]c(=O)sc2C2c3ccccc3OC(=O)C12 (stereo not shown)	-22.6%
CCOC(=O)C1CCN(C(=O)C2CCN(c3nnc(-n4cccc4)s3)CC2)CC1	-62.5%
Cc1ccc2c(CN3CCN(S(=O)(=O)c4ccccc4C(F)(F)F)CC3)cc(=O)oc2c1C	-5.49%
CCOc1ccc(NC(=O)NCCN2CCN(c3ccccc3F)CC2)cc1	-62.3%
CCc1ccc(C(=O)NC(CC(C)C)C(=O)O)cc1 (stereo not shown)	-2.4%
Cc1cccc(-c2cc3nc(C)c(C)c(NCCCn4ccnc4)n3n2)c1	-68.9%
